Here are results for 13 compounds from PubChem BioAssay (NCI).

About 83,000 compounds went through this panel and 20% of them were active in at least one assay; those are over-represented in the sample as a whole.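 Step 1: grow cells in 96-well plates. Step 2: add test compound at a single concentration. Step 3: incubate 48 h. Step 4: record percent growth.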 Unmarked numbers belong to inactive results. Activity calls are given as the source filed them. The calls were made as follows: active = growth percent below 10; inactive = the rest.

Holding throughout (experiment): NCI-60 one-dose screen, 48 h (100 = growth as untreated, 0 = no growth, -100 = all killed)
The subject of one assay is SK-MEL-2 melanoma. As to conditions: 10 µM unless noted.
The next assay concerns EKVX NSCLC. The conditions noted are these: 10 µM unless noted.
The subject of a further assay is SN12C renal. The conditions noted are these: 10 µM unless noted.
The subject of the next assay is UO-31 renal. As to conditions: 10 µM unless noted.
The subject of the next assay is TK-10 renal. The conditions noted are these: 10 µM unless noted.
Another assay relates to ACHN renal. The conditions noted are these: 10 µM unless noted.
For another assay, the system named is CAKI-1 renal. The conditions noted are these: 10 µM unless noted.
Another assay deals with A498 renal. The conditions noted are these: 10 µM.
A further assay concerns HL-60(TB) leukemia. As to conditions: 10 µM unless noted.
Another assay deals with CCRF-CEM leukemia. As to conditions: 10 µM unless noted.

Regarding `Cc1cnc(/C=C/C(=O)O)cc1-c1cc2c(cc1C)C(C)(C)CCC2(C)C`, the growth in the assay with SK-MEL-2 melanoma was 74.4%; in the assay on EKVX NSCLC, 46%; in the assay on SN12C renal, 90.5%; in the assay with UO-31 renal it was 68.4%; in the assay on TK-10 renal it was 113%; in the assay on ACHN renal it was 81.7%. Moreover, the growth with CAKI-1 renal is 79%; with A498 renal it was 105%; with HL-60(TB) leukemia, 63.3%; in the assay on CCRF-CEM leukemia it was 85%.

Take `O=C([O][Hg][CH2]C1COCC([CH2][Hg][O]C(=O)c2ccccc2)O1)c1ccccc1` (stereo not given): the growth with SK-MEL-2 melanoma was 105%; in the assay on EKVX NSCLC, 103%; in the assay on SN12C renal, 56.8%; in the assay on UO-31 renal, -12.1% (active); with TK-10 renal it was 38.1%; in the assay with ACHN renal, 70.6%. Besides, the growth with CAKI-1 renal is 57.2%; with A498 renal, 114%; in the assay on HL-60(TB) leukemia, 23.1%; with CCRF-CEM leukemia, -10.3% (active).

For the compound `COc1ccc(C/C(C)=C(\c2ccc(OCCN3CCOCC3)cc2)c2ccc(OC(=O)Cc3ccccc3)cc2)cc1`, the growth was -80.6% (active) in the assay on SK-MEL-2 melanoma; 17.9% in the assay with EKVX NSCLC; -73.7% (active) in the assay on SN12C renal; -84.6% (active) in the assay with UO-31 renal; -46.1% (active) in the assay with TK-10 renal; -3.31% (active) in the assay on ACHN renal. In addition, the growth was 7.71% (active) in the assay with CAKI-1 renal, -90.5% (active) in the assay on A498 renal, -59.3% (active) in the assay with HL-60(TB) leukemia and -13.7% (active) in the assay with CCRF-CEM leukemia.

With `CCn1c2ccccc2c2cc(C(=O)c3ccc(C)c4ccccc34)ccc21`, the growth is 24% in the assay on SK-MEL-2 melanoma; 32% with EKVX NSCLC; 22.7% with SN12C renal; 30.5% in the assay on UO-31 renal; 38% with TK-10 renal; 23.9% with ACHN renal. The growth was 28.8% with CAKI-1 renal, 7.13% (active) with A498 renal, 8.9% (active) in the assay on HL-60(TB) leukemia and 18.2% in the assay with CCRF-CEM leukemia.

Consider `Cc1ccc2c(C(C[N+](=O)[O-])c3cccs3)c(-c3ccccc3)[nH]c2c1` (stereo not given), for which the growth was 20.7% in the assay with SK-MEL-2 melanoma; 35.9% in the assay with EKVX NSCLC; 32% with SN12C renal; 34.8% in the assay with UO-31 renal; 64.7% in the assay on TK-10 renal; 33.8% in the assay on ACHN renal. For the same compound, the growth with CAKI-1 renal is 2.76% (active); in the assay on A498 renal it was -19.6% (active); in the assay with HL-60(TB) leukemia it was 0.431% (active); in the assay with CCRF-CEM leukemia, 15%.

As for `OCCNC(Cc1ccccc1)c1ccc2c(c1)OCO2` (stereo not given), the growth in the assay on SK-MEL-2 melanoma was 72.2%; in the assay with EKVX NSCLC, 100%; in the assay on SN12C renal, 98.8%; with UO-31 renal it was 78.9%; with TK-10 renal, 73.2%; in the assay on ACHN renal, 106%. The growth with CAKI-1 renal was 97.1%; in the assay on A498 renal, 86.5%; in the assay with HL-60(TB) leukemia, 79.6%; in the assay with CCRF-CEM leukemia it was 111%.

Turning to `CC(=O)O[C@H]1C(=O)[C@@]2(C)[C@H]([C@H](OC(=O)c3ccccc3)[C@]3(O)C[C@H](OC(=O)[C@H](OC(=O)OCC4COC(C)(C)O4)[C@@H](NC(=O)c4ccccc4)c4ccccc4)C(C)=C1C3(C)C)[C@]1(OC(C)=O)CO[C@@H]1C[C@@H]2O` (stereo not given in full), the growth with SK-MEL-2 melanoma was 54.2%; in the assay on EKVX NSCLC it was 70.8%; in the assay with SN12C renal, 51.7%; in the assay with UO-31 renal, 71.3%; in the assay with TK-10 renal it was 79.6%; with ACHN renal, 66.5%. Moreover, the growth with CAKI-1 renal is 37.5%; with A498 renal, 47.1%; in the assay with HL-60(TB) leukemia, 12.8%; in the assay on CCRF-CEM leukemia it was 31.3%.

Turning to `Clc1ccc(N2COOC3(OOC2)C2CC4CC(C2)CC3C4)cc1`, the growth is 87.4% in the assay on SK-MEL-2 melanoma; 64.2% in the assay on EKVX NSCLC; 66.9% with SN12C renal; -92.1% (active) in the assay on UO-31 renal; 27.2% with TK-10 renal; 29.4% in the assay on ACHN renal. In addition, the growth in the assay on CAKI-1 renal is 52.3%; in the assay on A498 renal, 96.8%; with HL-60(TB) leukemia, -58% (active); in the assay with CCRF-CEM leukemia, -50.3% (active).

`O=C(O)C(O)C(O)C1[O][Sb]([c]2ccc([N+](=O)[O-])cc2)[O]C1CO` (stereo not given): the growth is 115% in the assay with SK-MEL-2 melanoma; 105% in the assay with EKVX NSCLC; 90.4% in the assay with SN12C renal; 96.4% with UO-31 renal; 98.4% in the assay with TK-10 renal; 101% with ACHN renal. The growth in the assay with CAKI-1 renal was 102%; in the assay with A498 renal, 83.6%; with HL-60(TB) leukemia, 92.8%; with CCRF-CEM leukemia it was 98.5%.

On to `CN(CCCCN(C)CCOS(C)(=O)=O)CCOS(C)(=O)=O`, for which the growth is 102% in the assay on SK-MEL-2 melanoma; 112% with EKVX NSCLC; 71.9% in the assay on SN12C renal; 71.5% in the assay on UO-31 renal; 98.7% in the assay with TK-10 renal; 24.9% with ACHN renal. For the same compound, the growth is 2.42% (active) in the assay on CAKI-1 renal, 85.3% with A498 renal, 61.4% in the assay on HL-60(TB) leukemia and 50.3% in the assay on CCRF-CEM leukemia.

For `COc1ccc(O)c(CNC(=O)CN2CCCC2=O)c1`, the growth with SK-MEL-2 melanoma was 103%; in the assay on EKVX NSCLC, 100%; with SN12C renal, 97.6%; in the assay on UO-31 renal it was 98.7%; in the assay on TK-10 renal, 105%; in the assay on ACHN renal, 99.7%. In addition, the growth is 97.4% in the assay with CAKI-1 renal, 93.6% with A498 renal, 142% in the assay on HL-60(TB) leukemia and 26.4% with CCRF-CEM leukemia.

On to `Clc1ccc(CO/N=C(\Cn2ccnc2)c2ccc(Cl)cc2Cl)c(Cl)c1`, for which the growth in the assay on SK-MEL-2 melanoma is -48% (active); in the assay with EKVX NSCLC it was 6.63% (active); with SN12C renal it was 2.12% (active); in the assay with UO-31 renal, -3% (active); in the assay on TK-10 renal, -1.82% (active); with ACHN renal, 6.26% (active). The growth in the assay with CAKI-1 renal was 1.17% (active); with A498 renal, -5.95% (active); with HL-60(TB) leukemia, -23% (active); with CCRF-CEM leukemia, -13.1% (active).

In the case of `CC[C@H](C)[C@H](NC(=O)NC(C)(C)C)C(=O)N(C)[C@H](C[C@@H](OC(C)=O)c1nc(C(=O)N[C@@H](Cc2ccccc2)C[C@H](C)C(=O)OC)cs1)C(C)C`, the growth with SK-MEL-2 melanoma was 47.3%; in the assay on EKVX NSCLC it was 29.4%; in the assay with SN12C renal, 12.1%; with UO-31 renal, 45.4%; in the assay with TK-10 renal, 49.5%; with ACHN renal, 22.7%. Besides, the growth was 22.2% in the assay with CAKI-1 renal, -10% (active) in the assay with A498 renal, -14.6% (active) with HL-60(TB) leukemia and 10.7% in the assay on CCRF-CEM leukemia.
